# Measurements: the supplement of paper PMC3334620
# The full ranking holds about 33,000 sequences; the median of “E-score (-0.5 to 0.5)” is about -0.012, and the highest 2% start at about 0.27. The sample as a whole holds a higher share of the highest values than the screen did.
# Molecular target: T1, Vhr1 (UniProt P40522)
# T1 sequence: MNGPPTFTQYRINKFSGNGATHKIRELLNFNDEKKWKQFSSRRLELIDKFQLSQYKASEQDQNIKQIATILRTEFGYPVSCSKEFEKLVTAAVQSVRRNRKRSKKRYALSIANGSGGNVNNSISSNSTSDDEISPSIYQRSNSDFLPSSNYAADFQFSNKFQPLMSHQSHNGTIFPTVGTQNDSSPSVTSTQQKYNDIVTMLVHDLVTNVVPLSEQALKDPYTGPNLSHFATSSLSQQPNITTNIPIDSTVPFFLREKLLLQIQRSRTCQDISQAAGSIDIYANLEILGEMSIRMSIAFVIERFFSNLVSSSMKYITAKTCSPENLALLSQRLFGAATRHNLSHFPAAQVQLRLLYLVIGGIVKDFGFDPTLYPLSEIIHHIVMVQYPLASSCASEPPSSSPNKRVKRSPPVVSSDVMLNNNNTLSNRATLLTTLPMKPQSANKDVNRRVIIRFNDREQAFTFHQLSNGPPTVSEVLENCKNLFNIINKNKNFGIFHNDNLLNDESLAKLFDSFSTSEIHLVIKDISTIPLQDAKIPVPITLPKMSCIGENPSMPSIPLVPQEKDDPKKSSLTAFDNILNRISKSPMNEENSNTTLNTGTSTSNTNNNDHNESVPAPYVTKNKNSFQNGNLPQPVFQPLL
# Assay: PBM E-score (8-mer binding enrichment) (E-score (-0.5 to 0.5)); higher = stronger / more preferred TF binding
# Conditions: protein concentration: 200 nM; construct: GST-full length
# Method: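 Universal 'all 10-mer' protein binding microarrays (Agilent AMADID 015681) probed with GST-tagged S. cerevisiae TFs (full-length or DBD) made by in vitro transcription/translation (PURExpress), about 100-200 nM. Bound TF was detected with fluorescent anti-GST. Each ungapped 8-mer (which stands for itself and its reverse complement) is scored by the PBM enrichment score (E-score), a modified Wilcoxon-Mann-Whitney statistic from -0.5 to +0.5, computed with the Universal PBM Analysis Suite. Scale: above 0.35 generally sequence-specific binding.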
row,Sequence,PBM E-score
1,ATGGAGTG,-0.0367
2,ACATGTGC,0.117
3,AGTCATAA,0.344
4,CCAGCATA,0.0195
5,ACCCATGG,0.211
6,ACTCGACG,0.269
7,ATGCTCAA,-0.0744
8,CCGTTTAG,-0.0628
9,ACCATGAT,0.219
10,AATAGGCA,0.0547
11,AAACCACG,-0.079
12,CCTGTGGA,-0.166
13,CATGCATG,0.117
14,ACACACCT,0.283
15,CGGGTCAG,0.204
16,AGGCTTCC,-0.119
17,ACTCACCT,0.244
18,GTCGCGAA,0.0553
19,CAAGTTCC,-0.216
20,GGGAATAA,-0.0372
21,CGCGGGCA,0.287
22,AGCACCAG,-0.0111

row,Sequence,PBM E-score
1,ATTGACTA,0.236
2,GGAAACGA,0.0811
3,CGGAATTA,-0.193
4,CCAGACGC,-0.029
5,CATGATTC,0.424
6,ACTTTGAG,0.0115
7,AATGAGTC,0.426
8,TAATCACA,0.222
9,GTCAGTCA,0.267
10,AGTCAACT,0.144
11,ATCATGCG,0.283
12,GGGATTCA,0.134
13,GTAGCGAA,-0.027
14,ACTGACAC,0.0369
15,GGATTTGA,-0.0695
16,CCGGCTCA,0.0508
17,CTGGGTCA,0.11
18,AGGAATCC,0.119
19,AAATGAAT,-0.0848
20,CCTGAGTC,0.461
21,CGCGACTA,0.391
22,GGTACTCA,0.281

row,Sequence,PBM E-score
1,ACTCAGCC,0.151
2,ACGCCCCA,0.112
3,GTTAATCA,0.296
4,AGCACAGG,0.00375
5,CTTCGACA,-0.0949
6,CGGCAGTA,-0.109
7,TACGTCAA,-0.139
8,AGTCCACT,-0.158
9,AATTTAGG,0.0535
10,AGTCAGAT,0.27
11,GCACCCAA,-0.0528
12,GAGTCGAC,0.294
13,GAGGTTGC,-0.0739
14,CACACTCG,0.224
15,GACGACTC,0.358
16,CATGGAGA,0.155
17,AGAACTTC,-0.182
18,ACTGACCC,0.0589
19,CCCATGGG,0.285
20,AGTACACG,0.0779
21,ATTTCTGA,-0.152
22,AGTCGCAC,0.296

row,Sequence,PBM E-score
1,CGCGAGTA,0.112
2,CCATAGGC,-0.172
3,CGTGGGGA,0.0323
4,CGTGACTC,0.472
5,AGATGACT,0.435
6,CCTCCCCC,-0.19
7,AGTTACTC,0.0219
8,GGAAAGCC,-0.0802
9,ACTATGAA,0.0955
10,CGTTGCGA,0.0286
11,CTAAAACA,-0.0504
12,AATGACGC,0.00169
13,GTTGAAAC,-0.0891
14,CAATCCTG,0.122
15,CTTATCGC,-0.0118
16,TCCCCCCA,-0.233
17,AACCAATG,0.209
18,TCATGCGA,0.285
19,CCAATACG,-0.209
20,GCCCACAC,0.069
21,CCAACGCC,-0.203
22,CAATCTAA,-0.13

row,Sequence,PBM E-score
1,ACATAACA,0.0352
2,GTCCATCA,-0.104
3,ACAGTATC,-0.14
4,TAAAGCAA,-0.0681
5,GTTCTAAA,-0.164
6,ATAGTCCC,0.0218
7,CTGAACCA,0.245
8,ACTCATCT,0.199
9,AAGTCAGA,0.0614
10,CGAATCAA,0.127
11,AGTAGTGA,0.106
12,GGTGGGAA,0.04
13,GCGAGCAA,-0.12
14,ATTACTGC,0.206
15,ACGAATCA,0.336
16,ACCCCTGA,0.143
17,ACGTTATG,-0.0459
18,GTTCAAAC,-0.0829
19,AGTCAACC,0.373
20,AAATCATC,0.245
21,AACCCTCC,-0.129
